A selection: hits, their analogues and other compounds. The true share with any hit is near 2%.
PfG6PD inh: PfG6PD (Plasmodium falciparum) enzyme inhibition; PfGluPho enzyme, NADPH resazurin-diaphorase fluorescence; inhibition, % at 20 µM; 350,000 tested, 0.78% active;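 active means inhibition reaching at least a set limit at 20 µM in the primary screen, cut at about 59% in these data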;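 further: 0% = DMSO wells with substrate and 100% = DMSO wells lacking glucose-6-phosphate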
APOBEC3A inh: human APOBEC3A DNA deaminase inhibition; P31941; recombinant A3A, FAM/TAMRA ssDNA deamination fluorescence; inhibition, % at 20 µM; 330,000 tested, 0.41% active;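 active means at least 40% inhibition at 20 µM here, with at most 30% in a related deaminase screen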;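 further: plate controls were A3A with DMSO for no effect and wells lacking A3A enzyme for full effect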
Neddyl block: inhibitors of human cullin neddylation | TR-FRET cullin neddylation, biochemical | inhibition, % at 25 µM | P61081+Q13564 | 360,000 tested, 0.58% active | AID 651699; in the data active means inhibition above about 36%
A3G deaminase: APOBEC3G (human) deaminase inhibition; Q9HC16; recombinant A3G, ssDNA deamination FAM/TAMRA fluorescence; inhibition, % at 20 µM; 330,000 tested, 0.28% active;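 active means inhibition of at least 40% at 20 µM, with no more than 30% in the related APOBEC3A deaminase screen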;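 further: plate controls were DMSO wells with A3G for no effect and wells lacking A3G enzyme for full effect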
GC-B act: GC-B (human) receptor activation. P20594. 370,000 tested, 0.11% active. HEK293-GC-B cells, CNP EC30, cGMP TR-FRET; 0% at EC30 CNP, 100% saturating CNP. AID 1920062. activation, % at 10 µM;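 active means activation at 10 µM reaching about 35% in either raw or pattern-adjusted values, limit read from the data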
GC-A act: GC-A (human) enzyme activation | activation, % at 10 µM | 370,000 tested, 0.14% active | AID 1671463 | P16066 | HEK293 GC-A cells, cGMP TR-FRET, EC30 ANP; 0% at EC30 ANP, 100% saturating ANP; in the data active means activation above about 40%
PfGluPho conf: confirmation of Plasmodium falciparum G6PD inhibitors; shares compounds with PfG6PD inh; inhibition, % at 20 µM; AID 504753; recombinant PfGluPho, NADPH-diaphorase-resazurin fluorescence; 2,400 tested, 34% active;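 active means inhibition of at least 50% at 20 µM in any single replicate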;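 further: 0% = DMSO with substrate and 100% = DMSO lacking glucose-6-phosphate substrate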
Diaph ctr 10uM: diaphorase inhibition or oxidation at 10 uM NADPH. shares compounds with PfG6PD inh. diaphorase-coupled resazurin reduction, fluorescence, NADPH 10 uM. inhibition, % at 20 µM. 820 tested, 39% active. AID 504862;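 active means average inhibition reaching 50% or more with the compound at 20 µM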;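 further: resorufin red fluorescence formed as diaphorase reduces resazurin using NADPH; 0% = DMSO with enzyme and 100% = DMSO without enzyme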
Diaph ctr 30uM: counter-screen for P. falciparum G6PD inhibitors: diaphorase inhibitors, oxidizers; shares compounds with PfG6PD inh; Diaphorase/resazurin coupled assay, resorufin fluorescence, 30 uM NADPH; inhibition, % at 20 µM; 820 tested, 29% active;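 active means inhibition averaging 50% or more, tested at 20 µM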;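 further: 0% = DMSO with enzyme and 100% = DMSO wells lacking diaphorase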
Active calls of the source: *; / = no result given.

SMILES	PfG6PD inh	APOBEC3A inh	Neddyl block	A3G deaminase	GC-B act	GC-A act	PfGluPho conf	others
Cc1oc2c(c1C(=O)c1ccc(Cl)cc1)C(=O)C(=O)c1ccccc1-2	117*	/	-19	/	25	9	88*	Diaph ctr 10uM=83*;Diaph ctr 30uM=77*
C#CCOCCOCCOCCNc1nc(N2CCN(C(=O)CCCCCCCCCCNC(=O)[C@H](CCCCN)n3cc(CCO)nn3)CC2)nc(N2CCN(C(=O)CCCCCCCCCCNC(=O)[C@@H]([C@H](C)O)n3cc(C)nn3)CC2)n1	66*	-3	-5	-8	/	/	29
CSCCOC(=O)C1=C(C)Nc2ccc(C)cc2S1	60*	-2	-16	-2	-7	-6	-6
O=C(Nc1nnc(S(=O)(=O)N2CCOCC2)s1)c1cccc(F)c1	51	-5	5	-6	-3	6	/
C=CCN1[C@H](C)COc2cc(N3CCCC3)ccc2S1(=O)=O	/	/	/	/	-3	-3	/
CC(C)C(C(=O)NCc1ccccc1)N1CCN(CCN2CCOCC2)CC1 (stereo unspecified)	/	/	/	/	11	1	/
CC(C)Oc1ccc(S(=O)(=O)N2CCOCC2)cc1NC(=O)CC1CCCC1	-7	-1	7	-2	11	2	/
COc1ccc2[nH]c(=O)c(CNc3cccc(C)c3)cc2c1	69*	1	25	-1	6	10	-2
S=c1ncc2[nH]c(=S)[nH]c2[nH]1	68*	/	-15	/	/	/	59*	Diaph ctr 10uM=-21;Diaph ctr 30uM=2
O=C1C(=C(I)I)c2ccccc2-c2ccccc21	104*	/	-56	/	5	7	60*	Diaph ctr 10uM=61*;Diaph ctr 30uM=70*
CCC(C)n1c(-c2cccc(S(=O)(=O)N3CCOCC3)c2)n[nH]c1=S (stereo unspecified)	33	-4	-2	26	1	0	/
COc1ccc2c(c1)N[C@@](CCN1C(=O)c3ccccc3C1=O)(c1[nH]c3ccccc3c1CCN1C(=O)c3ccccc3C1=O)C2=O	/	/	/	/	-1	-2	/
Cc1ccc(S(=O)(=O)/C(C#N)=C/c2c(N3CCN(C)CC3)nc3ccccn3c2=O)cc1	-9	-1	11	13	-1	1	/
COC(=O)[C@]12C[C@H](CC(=O)NCCCN3CCCC3=O)C(=O)N(Cc3ccc(Cl)cc3Cl)C1=C[C@H](C(C)C)O[C@@H]2C1CC1	/	/	/	/	-10	-16	/
COc1cccc(C=Nc2cc(C(C)C)c(O)cc2C)c1O	114*	/	2	/	-6	-1	67*	Diaph ctr 10uM=6;Diaph ctr 30uM=-1
Oc1ccc(Cl)cc1/C=C/c1ccc2cccc(O)c2n1	74*	2	14	-8	-10	-5	-5
COc1ccc(-c2noc(C3CCCN(C(=O)NC4CCC(C)CC4)C3)n2)cc1 (stereo unspecified)	/	/	/	/	-2	-1	/
CCOC(=O)c1sc(NC(=O)C2=COCCO2)c(C#N)c1C	33	-1	14	27	-4	1	/
Cc1ccc(S(=O)(=O)Nc2ccc3[nH]c(=O)[nH]c3c2)c(C)c1	49	-2	-9	-10	-6	2	20
CCn1c(=O)n(CC)c2cc(S(=O)(=O)N3CCc4ccccc43)ccc21	78*	-5	5	4	2	-1	44
CC(=Nc1ccc(Br)cc1)c1sc2ccccc2c1O	28	1	/	3	4	-1	/
O=S(=O)(c1ccc(=S)[nH]c1)N1CCCC1	60*	-5	-5	36	6	6	41
O=C(/C=C/c1cccs1)N1CCN(c2ccc(O)cc2)CC1	64*	-1	-16	31	-4	-3	36
COc1cccc(C2C(C#N)=C(C)NC3=C2C(=O)CC(C)(C)C3)c1 (stereo unspecified)	6	-1	/	-7	12	0	/
COc1ccc(Nc2ccc(OC)cc2)cc1	64*	-4	-21	17	-5	-3	25
COC(=O)c1cc2c(c3c4cc(F)ccc4n(S(=O)(=O)c4ccc(C)cc4)c13)C(=O)N(Cc1ccc(N(C)C)cc1)C2	/	/	/	/	5	-5	/

From PubChem BioAssay
